Screening data: PubChem, National Center for Advancing Translational Sciences (NCATS)
TDP1 inh – qHTS Assay for Inhibitors of Tyrosyl-DNA Phosphodiesterase (TDP1); recombinant TDP1, AlphaScreen DNA substrate cleavage; Potency, µM (titrated, usually from 130 µM), without a hit: at the top dose activity change, negative = inhibition, actives largely listed as inhibitors; 350,000 compounds, 0.28% hits; further: on the % scale 0 is the no-effect control and ±100 the full control effect; nearly all actives have a fitted effect of over 40% in size
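Here, a 5' biotin and 3' phosphotyrosine-FITC DNA oligonucleotide reports Tdp1 activity: intact substrate bridges AlphaScreen beads, while cleavage leaves a 3' phosphate and drops signal. All incubations at room temperature.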
JMJD2A Tudor – qHTS Assay for Inhibitors of JMJD2A-Tudor Domain; AID 504339, 2011; 390,000 compounds, 4.4% hits; Potency, µM (series often up to 114 µM), without a hit: at the highest dose activity change, negative = inhibition, hits mostly inhibitors; AlphaScreen JMJD2A-Tudor / H3K4me3 peptide binding; further: on the % scale 0 is the no-effect control and ±100 the full control effect; nearly all actives have a fitted effect of over 50% in size
BAZ2B block – qHTS Assay for Inhibitors of BAZ2B; AID 504333, 2011; Potency, µM (highest dose often 114 µM), without a hit: at the highest dose activity change, negative = inhibition, hits mostly inhibitors; 360,000 compounds, 4.4% hits; AlphaScreen BAZ2B-H3K14Ac peptide displacement; further: on the % scale 0 is the no-effect control and ±100 the full control effect; nearly all actives have a fitted effect of over 60% in size
Target sequence (Q9UIF8 whole entry, looked up): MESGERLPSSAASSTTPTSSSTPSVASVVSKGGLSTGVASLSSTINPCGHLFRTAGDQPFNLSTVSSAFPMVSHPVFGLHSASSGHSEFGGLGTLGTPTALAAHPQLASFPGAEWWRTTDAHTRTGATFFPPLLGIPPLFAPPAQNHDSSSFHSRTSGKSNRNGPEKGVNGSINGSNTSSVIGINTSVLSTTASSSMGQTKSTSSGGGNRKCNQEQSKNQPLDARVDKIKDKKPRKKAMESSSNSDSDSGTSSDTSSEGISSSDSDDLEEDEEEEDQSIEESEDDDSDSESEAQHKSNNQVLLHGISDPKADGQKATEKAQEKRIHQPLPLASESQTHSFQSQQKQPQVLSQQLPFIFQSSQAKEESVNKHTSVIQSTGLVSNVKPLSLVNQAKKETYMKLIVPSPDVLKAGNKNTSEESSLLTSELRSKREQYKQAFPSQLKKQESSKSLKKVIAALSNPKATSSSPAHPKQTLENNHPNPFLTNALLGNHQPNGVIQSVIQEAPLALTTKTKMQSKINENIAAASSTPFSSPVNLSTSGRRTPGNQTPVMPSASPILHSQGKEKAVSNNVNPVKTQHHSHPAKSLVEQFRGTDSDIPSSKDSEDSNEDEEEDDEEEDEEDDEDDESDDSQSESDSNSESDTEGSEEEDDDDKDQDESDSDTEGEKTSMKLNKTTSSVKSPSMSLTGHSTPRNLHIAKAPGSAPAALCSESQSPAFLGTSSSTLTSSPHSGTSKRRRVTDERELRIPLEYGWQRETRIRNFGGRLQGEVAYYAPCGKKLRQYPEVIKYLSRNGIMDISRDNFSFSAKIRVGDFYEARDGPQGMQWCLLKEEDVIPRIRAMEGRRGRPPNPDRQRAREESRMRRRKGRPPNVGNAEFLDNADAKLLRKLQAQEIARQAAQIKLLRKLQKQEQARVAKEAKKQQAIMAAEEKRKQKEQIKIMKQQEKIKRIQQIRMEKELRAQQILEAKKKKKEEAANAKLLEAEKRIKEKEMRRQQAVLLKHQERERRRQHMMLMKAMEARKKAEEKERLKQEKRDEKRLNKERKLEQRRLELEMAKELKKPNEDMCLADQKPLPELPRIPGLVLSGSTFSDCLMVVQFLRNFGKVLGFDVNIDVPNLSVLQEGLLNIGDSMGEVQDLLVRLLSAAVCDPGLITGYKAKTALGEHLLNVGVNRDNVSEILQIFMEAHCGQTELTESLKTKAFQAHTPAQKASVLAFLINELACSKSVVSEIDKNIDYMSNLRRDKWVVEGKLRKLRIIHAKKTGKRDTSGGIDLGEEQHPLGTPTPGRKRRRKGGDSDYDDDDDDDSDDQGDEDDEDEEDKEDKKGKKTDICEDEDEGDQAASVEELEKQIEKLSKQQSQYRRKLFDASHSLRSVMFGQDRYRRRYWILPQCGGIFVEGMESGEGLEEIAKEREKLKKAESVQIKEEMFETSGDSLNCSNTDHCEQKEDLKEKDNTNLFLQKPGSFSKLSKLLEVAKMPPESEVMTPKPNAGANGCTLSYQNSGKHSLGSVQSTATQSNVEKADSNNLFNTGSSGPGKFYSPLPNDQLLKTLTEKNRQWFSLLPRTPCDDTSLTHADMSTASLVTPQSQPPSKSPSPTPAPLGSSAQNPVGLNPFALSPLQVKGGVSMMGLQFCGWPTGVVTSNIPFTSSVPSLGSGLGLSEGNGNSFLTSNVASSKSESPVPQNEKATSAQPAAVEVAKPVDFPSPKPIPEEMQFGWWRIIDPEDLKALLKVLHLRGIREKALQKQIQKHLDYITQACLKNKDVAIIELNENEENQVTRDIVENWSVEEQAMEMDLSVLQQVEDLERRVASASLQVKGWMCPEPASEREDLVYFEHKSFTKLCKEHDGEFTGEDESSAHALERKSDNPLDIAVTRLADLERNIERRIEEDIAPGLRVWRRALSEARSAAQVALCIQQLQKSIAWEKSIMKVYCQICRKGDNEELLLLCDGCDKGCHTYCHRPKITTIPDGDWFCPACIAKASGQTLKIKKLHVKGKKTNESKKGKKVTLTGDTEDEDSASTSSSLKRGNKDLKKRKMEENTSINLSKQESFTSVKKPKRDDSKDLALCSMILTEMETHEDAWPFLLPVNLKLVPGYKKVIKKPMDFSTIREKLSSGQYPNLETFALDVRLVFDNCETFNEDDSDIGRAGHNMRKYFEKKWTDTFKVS
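AlphaScreen luminescence quantifies BAZ2B engagement of H3K14Ac peptide; the protein and biotinylated peptide are both at 50 nM final, buffer PBS pH 7.4 with 0.01% Tween-20, all steps at room temperature.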
Sfp inh – qHTS Assay for Inhibitors of Bacillus subtilis Sfp phosphopantetheinyl transferase (PPTase) | 4'-phosphopantetheinyl transferase ffp (Bacillus subtilis), Q9F4F7 | Biochemical Sfp PPTase activity, qHTS | Potency, µM, without a hit: largest response in the series, negative = inhibition, actives largely listed as inhibitors | 310,000 compounds, 3.5% hits;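 further: the enzyme is Sfp with the accession as filed and its product quenches rhodamine fluorescence; 0% = enzyme reaction without inhibitor and -100% = no enzyme wells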
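With Hepes-Na pH 7.6 buffer containing 10 mM MgCl2, Sfp (15 nM) modified BHQ-2-YbbR (12.5 uM) using rhodamine-CoA (5 uM). Two reads 30 minutes apart at 525/598 nm yielded each well's rate.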
HP1b chromo inh – HTS for Inhibitors of HP1-beta Chromodomain Interactions with Methylated Histone Tails. Chromobox protein homolog 1 (Homo sapiens), P83916. AlphaScreen HP1-beta / biotin-H3K9me3 peptide binding. Potency, µM (top dose mostly 114 µM), inactives show at the top dose activity change, negative = inhibition, usual class: inhibitors. 390,000 compounds, 0.56% hits; further: nearly all actives have a fitted effect of over 70% in size
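AlphaScreen: HP1-beta (50 nM) preformed 30 min with biotin-H3(1-18)K9me3 peptide (50 nM) in PBS pH 7.4, 0.01% Tween-20. Compound added for 30 min at RT, then streptavidin donor/nickel chelate acceptor beads (10 ug/mL) for 30 min.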
G9a block – qHTS Assay for Inhibitors of Histone Lysine Methyltransferase G9a; Histone-lysine N-methyltransferase EHMT2 (Homo sapiens), Q96KQ7; G9a H3K9 monomethylation, AlphaScreen, 2 h; Potency, µM (highest dose often 102 µM), without a hit: at the highest dose activity, negative = inhibition, hits mostly inhibitors; 350,000 compounds, 8.8% hits; AID 504332, 2011; further: on the % scale 0 is the no-effect control and ±100 the full control effect; nearly all actives have a fitted effect of over 75% in size
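Compounds were preincubated with 20 nM G9a for 15 min, after which biotinylated H3K9 peptide (500 nM) and SAM (20 uM) started a 2 h room-temperature reaction. Monomethylated product was quantified by antibody-based AlphaScreen chemiluminescence.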
* hit, by the source's call; ? = inconclusive; . = no result given; ! = not confirmed by another sample; [ ] = another dose, or the depositor's remark. The list is not random: actives were taken first. Their share in the collection is about 12%. The call rests on the fitted dose curve; in most records, active means well fitted curve in the direction sought with a large enough effect; inconclusive means small, poorly fitted or top-dose-only effect, or another doubt; inactive means no such curve, though single readings can be large; an effect the other way counts as inactive or inconclusive. Potency means the concentration at half of the fitted maximal effect.

SMILES	TDP1 inh	JMJD2A Tudor	BAZ2B block	Sfp inh	HP1b chromo inh	G9a block
Cn1c(=O)c2c(nc(NN=C3CCCCC3)n2C)n(C)c1=O	5.8%	-25.1%	.	-25.1%	?	50.1µM*
O=C(NCc1ccco1)c1ccc(N2CCOCC2)c([N+](=O)[O-])c1	5.4%	-23.6%	-24.1%	13.3%	-4.0%	?
CCc1ccc(C(O)(CNCc2ccccc2)c2ccccc2)cc1 (stereo not given)	.	30.9%	17.9%	1.7%	65.7%	10.1%
COc1ccc(Br)cc1CN1CCN(c2ncccn2)CC1	.	22.4µM*	.	.	?	.
O=C(NC(=S)Nc1ccc(NC(=O)c2ccco2)cc1)c1ccccc1	0.0%	35.5µM*	-0.4%	-20.6%	-9.5%	?
COCCNC(=S)N=Nc1c(O)[nH]c2c(C)cc(C)cc12	0.0%	-4.1%	-10.4%	-27.1%	17.5%	-3.5%
CCc1n[nH]c(=S)n1/N=C/C(C)=C\c1ccccc1	.	25.1µM*	56.2µM*	?	14.3%	7.4%[0.501 µM]
c1cncc(-c2nn3c(Cn4nnc5ccccc54)nnc3s2)c1	4.9%	-8.6%	13.7%	31.6µM*	-22.0%	12.9%[2.33 µM]
O=C(O)c1ccc(-c2ccccc2Cl)o1	3.8%	-23.9%	-31.9%	-6.8%	27.0%	?
COC(=O)c1c(NC(=O)C2COc3ccccc3O2)sc2c1CCN(Cc1ccccc1)C2 (stereo not given)	1.9%	?	-9.7%	1.4%	11.3%	79.4µM*
CC(C)(C)c1cc(C(=O)NNc2cc(C(F)(F)F)ccc2Cl)n(Cc2ccccc2)n1	1.2%	-10.1%	-0.1%	22.6%	20.6%	-2.9%
CNC(=S)N/N=C/c1c(C)cccc1Cl	7.6%	-8.7%	-12.6%	4.1%	14.7%	10.4%
CC(C)=CCC/C(C)=C/C=C/C(C)=C/C=C/C(C)=C/C=C/C=C(C)/C=C/C=C(C)/C=C/C=C(\C)CCC=C(C)C	2.1%	.	.	?	.	20µM*
COc1ccc(/C=C(\NC(=O)c2ccc(C)cc2)C(=O)NCCCn2ccnc2)cc1OC	.	-29.1%	50.1µM*	15.3%	-11.2%	5.6%
COc1cccc(Cn2cc(C)cc(NC(=O)NCc3ccccc3)c2=O)c1	.	-9.3%	-26.5%	18.3%	29.3%	?
Cc1ccc(Cn2ccc(=O)c(OCc3ccccc3)c2C)cc1	1.0%	-3.5%	7.5%	15.8%	44.4%	-1.2%
COC(=O)C1Cc2c([nH]c3ccccc23)C(C)N1 (stereo not given)	5.2%	?	-5.3%	9.0%	4.8%	20µM*
Nc1ccc2nc(-c3ccc(-c4nc5ccc(N)cc5[nH]4)cc3)[nH]c2c1	.	-33.3%	?	-5.7%	19.0%	5.2%
COc1ccc(S(=O)(=O)N2CCCN(CC(=O)Nc3ccc(OC)cc3OC)CC2)cc1	5.8%	-20.5%	-28.1%	.	22.1%	4.7%[59 µM]
CCN1C(=S)SC(=O)C1=C1C=C(C)OC(C)=C1	-3.7%	-22.2%	-35.0%	6.9%	-24.6%	?
CC1=C(C(=O)N2CCOCC2)C(c2ccc(Cl)cc2)NC(=S)N1 (stereo not given)	8.2%	-6.2%	21.6%	-7.1%	48.7%	70.8µM*
N[C@H](Cc1cnc[nH]1)C(=O)O	6.1%	.	.	-4.7%	.	24.3%[59 µM]
CSCCC(NC(=O)c1cc(C)oc1C)C(=O)O (stereo not given)	-2.3%	6.3%	3.0%	-24.0%	35.7%	31.6µM*
CCOc1ccc(C(C)=O)cc1CN1C(=O)NC(C)(C2CC2)C1=O (stereo not given)	-2.9%	-6.2%	-20.9%	7.7%	50.4%	9.4%
Cc1ccc(NC2=C(Cl)C(=O)OC2OC(=O)c2ccccc2)c(C)c1 (stereo not given)	3.5%	-15.0%	.	50.1µM*	16.5%	?
SMILES	TDP1 inh	JMJD2A Tudor	BAZ2B block	Sfp inh	HP1b chromo inh	G9a block
Cc1ccc(S(=O)(=O)N(C)c2ccc(OC(=O)CN3C(=O)NC(C)(c4ccccc4)C3=O)cc2)cc1C (stereo not given)	.	-20.5%	.	.	40.6%	.
COc1cc([N+](=O)[O-])ccc1NC(=O)CC1SC(=Nc2ccc(F)cc2)N(CCC2=CCCCC2)C1=O (stereo not given)	4.6%	-34.8%[57.1 µM]	?	8.9%	?	50.1µM*
CCc1cccc(NC(=O)c2c(C)oc3ncnc(N4CCCCC4)c23)c1	4.2%	-13.6%	2.0%[57.1 µM]	.	25.6%	-23.4%[59 µM]
CCOC(=O)c1nn(C)c(=S)n(C)c1=O	.	-5.5%	.	.	30.9%	.
COc1ccc(-c2nc(CCl)cs2)cc1OC	11.0%	?	-25.0%	-9.9%	34.6%	20µM*
CNC(=O)[C@H]1O[C@@H](n2cnc3c(N)ncnc32)[C@H](O)[C@H]1O	4.3%[56.1 µM]	.	.	.	.	3.16µM*
C/C(=C/c1ccccc1)C(=O)N1CCC(C)CC1	2.8%	-0.3%	-2.9%	4.2%	40.0%	23.8%
COc1ccc(CNCCc2ccc([N+](=O)[O-])cc2)c(OC)c1OC	.	79.4µM*	50.1µM*	11.1%	1.6%	-12.5%[0.501 µM]
O=C(Nc1ccc(C(=O)N2CCOCC2)cc1)C1CCCC1	.	-9.6%	.	.	25.0%	.
c1csc(CSc2nc3ccccc3s2)c1	-10.4%	160.2%	400.1%	-23.1%	180.2%	313.0%
CCCNc1c(NS(=O)(=O)c2ccc3c(c2)CCCC3)c(=O)oc2ccccc12	-2.9%	-11.7%	-35.4%	20.2%	26.2%	.
S=C(Nc1ccccc1)Nc1nccs1	15.3%	?	-13.6%	?	-8.0%	26.7µM*!
CCOc1ccc(OCC)c(NC(=O)C2CCCN(S(=O)(=O)c3ccc4c(c3)oc(=O)n4C)C2)c1 (stereo not given)	1.3%	-6.3%	-17.5%	.	49.3%	3.0%[59 µM]
CCOC(=O)c1cc(-c2csc(Nc3c(C)cc(C)cc3C)n2)on1	5.9%	-14.0%	-38.4%	?	22.1%	.
Cc1ccc(C(=O)N2CCN(c3cccc(C)c3C)CC2)o1	9.6%	-7.1%	-37.1%	0.0%	-5.5%	70.8µM*
Cc1sc2nc(C)n(/N=C/N(C)C)c(=O)c2c1C	-6.2%	-13.7%	-14.4%	5.9%	-3.7%	1.0%[12.7 µM]
Clc1ccc(-c2nc3ccccn3c2CN2CCCCC2)cc1	3.8%	-15.7%	-32.3%	8.6%	11.6%	-26.8%
Cc1cc(S(=O)(=O)Nc2ccc(N3CCOCC3)cc2)ccc1Br	.	?	?	8.5%	-0.4%	39.8µM*
